Experimental data from ChEMBL document CHEMBL4513216, “Probing the Open Global Health Chemical Diversity Library for Multistage-Active Starting Points for Next-Generation Antimalarials” (ACS Infect Dis, 2020).
Out of some 68,000 compounds screened, about 2,700 (4%) showed an effect of 50% or more. The entries come from a sample that favours strong results as a whole.

These compounds were tested on Plasmodium berghei (assay: Screen against P. berghei liver stage (PbLuc), transformed with Luciferase, at 2uM). Conditions: tested at 2 uM.
Assay type: functional, HepG2

SMILES | INHIBITION
CCc1nc(CN2CCCN(Cc3noc(C4CC4)n3)CC2)cs1 | -17.17%
O=C(C[C@@H]1COC[C@H]2CN(C(=O)c3cccnc3)C[C@@H]12)N1CCOCC1 | 22.89%
CN(C)C(=O)c1ccc(NCCNc2ccc3ccccc3n2)nc1 | -37.09%
O=C(Nc1cccc(CNCc2cccnc2)c1)C1CCCC1 | 14.53%
Cc1ncc2c(c1CNC(=O)C1(C)CCCCO1)CCNC2 (stereo unspecified) | -17.55%
Cc1ccc(-c2nc(C(=O)NCC3CCOC3)cs2)cc1 (stereo unspecified) | 49.9%
CCC=C(C)C(=O)NCc1ccnc(OC2CCOCC2)c1 | 4.54%
O=C(c1cc2c(s1)CCCC2)N1CCCC1Cn1cccn1 (stereo unspecified) | 1.61%
O=C(NCCCn1cccn1)N1CCCC1c1ccsc1 (stereo unspecified) | 16.21%
COc1ccc(C)cc1CN(Cc1ncc(C)o1)C1CCN(C)C1 (stereo unspecified) | -5.79%
O=C(NCCn1cc(Cl)cn1)C1CCN(C(=O)C2CC2)CC1 | 23.64%
Cn1c(-c2ccccc2Cl)nc2cc(C(=O)NCC3(CO)CC3)cnc21 | 58.53%
Cc1nc(C)n(CC2CCCN(c3ccc(C#N)cn3)C2)n1 (stereo unspecified) | 13.24%
Cc1occc1C(=O)N1CCC2(CCN(Cc3nccs3)C2)CC1 | -6.15%
Cc1cc(N2CCC3(CCC(=O)N(CCCO)C3)CC2)nc(N(C)C)n1 | 57.75%
O=C(O)c1nnn(Cc2cccc(C(F)(F)F)c2)c1-c1ccccn1 | 55.25%
Cc1cccc(CN2C(=O)C[C@H]3[C@@H]2CCN3Cc2nccs2)n1 | 31.5%
CN(Cc1ccco1)[C@@H]1CN(Cc2ccncc2)C[C@@H]2CCCO[C@@H]21 | 60.93%
CCC(CC)NC(=O)Cn1cc(-c2ccccc2)cn1 | -9.17%

SMILES | INHIBITION
O=C1NCC(C(=O)Nc2ncc(Cc3ccc(F)cc3)s2)N1 (stereo unspecified) | 21.39%
CC(C)OCCN(Cc1cccc(O)c1)C1CCC(O)CC1 (stereo unspecified) | 11.78%
O=C(Nc1cn[nH]c1)c1ccc(O)nc1 | 45.75%
CCCc1nnsc1C(=O)NCC1CCN(S(C)(=O)=O)CC1 | -4.49%
Cc1cn(CC(=O)NC2CCN(C(=O)C3CC3)CC2)c2ccccc12 | 41.44%
CC(C(=O)Nc1ccnn1C(C)C)N1CCN(Cc2ccon2)CC1 (stereo unspecified) | 62%
CC(c1ccc(F)c(F)c1)N1CCN(Cc2nccn2C)CC1 (stereo unspecified) | 62.13%
Cc1ccc(C)c(OC(C)C(=O)NCc2cccnc2)c1 (stereo unspecified) | 50.98%
CNC(=O)CN1CC[C@H]2CN(C(=O)c3ccc(C)cc3)C[C@H]2C1 | 51.94%
O=C(C1CCOCC1)N1C[C@@H]2CC[C@H]1CN(C1Cc3ccccc3C1)C2 | 27.33%
O=C(CN1CCOCC1)N1CCC(c2cc(N3CCCC3)ncn2)CC1 | 70.81%
Cc1noc(C2CCN(C(=O)c3ccc(C(F)(F)F)nc3)CC2)n1 | 5.05%
COCCCNC(=O)c1c(-n2cnnn2)sc2c1CCC2 | -0.44%
CC(C)c1ccc(CN2CCN(C(=O)c3cc(C4CC4)[nH]n3)CC2)cc1 | 38.87%
CCOCc1cncc2c1CCN(S(=O)(=O)c1cccc(C)c1)C2 | 9.36%
COC(=O)c1ccc(N2CCN(C(=O)c3cnn(C)c3)C(C)C2)cc1 (stereo unspecified) | 47.57%
COc1cccc(CC(=O)N2CCCC2c2nc(C)c(C)c(O)n2)c1 (stereo unspecified) | 55.74%
COc1ccnc(N2CCN(C(=O)CN3CCOCC3)CC2)n1 | -19.35%
Cc1noc(C(C)C)c1C(=O)NCCCN1CCCC1 | -75.02%

SMILES | INHIBITION
O=C([C@H]1CCCN1)N1CC2(CCNCC2)c2cc(Cl)ccc21 | 0.57%
CCOc1ncccc1CNS(=O)(=O)c1ccc2c(c1)CCCC(=O)N2 | 20.35%
Cc1cccc(C(=O)N2CCCC(Cc3cncc4ccccc34)C2)n1 (stereo unspecified) | 33.77%
CCN1CCC2(CCN(c3ncccn3)CC2)C1=O | 32.05%
Cc1cc(C)cc(CN2CCC3(CC2)CC(Nc2ncccn2)CO3)c1 (stereo unspecified) | 24.43%
CC(C)Nc1nnc(SCc2nnc(C(C)(C)C)o2)s1 | 13.91%
CCOC(=O)N1CCN(c2nc(N)c3ccccc3n2)CC1 | -12.08%
CCN(C)C1CCCc2nc(C)sc21 (stereo unspecified) | 9.52%
O=C1CC(c2ccc(O)cc2)c2c(n3ccsc3nc2=O)N1 (stereo unspecified) | 37.87%
CCc1c(C)noc1-c1cnc(NC2CC2)nc1-c1cnc(C)cn1 | 26.93%
COc1cccc(CN(C)Cc2ccc(C#N)cc2)c1OC | 10.52%
CCCNc1ncc(CN2CCN(C)C(=O)C2C)cn1 (stereo unspecified) | -29.46%
c1ccc(Cc2cccc(C3CCCN3C3CCOCC3)n2)cc1 (stereo unspecified) | 44.16%
CC(C)C(C)NC(=O)CCN1C(=O)CCc2cc(F)ccc21 (stereo unspecified) | 31.16%
CN(C)C(=O)Cc1ccc(-c2cccc3c2CCNC3)cc1 | 2.11%
O=C(CCn1cccn1)N1CCC(C2CCN(c3ncccn3)CC2)C1 (stereo unspecified) | 52.08%
CCN1CCC(Cn2ccc3ccc(C(=O)OC)cc3c2=O)C1 (stereo unspecified) | 39.26%
CN(C)c1ncccc1CNC(=O)NCC(c1cccs1)N(C)C (stereo unspecified) | 31.55%
